In PubChem BioAssay (EPA / NIEHS):
Where “and” joins values, the source holds several entries; their conditions need not be identical. Equal entries are not always repeated. Where a structure was tested more than once in an assay, its records may differ in their call. Calls of active or inactive are those of the source. The calls were made as follows: active = hit-call score of the fitted dose curve at least 0.9, where 1 is the maximum; inactive = score below 0.9.

Key:
[1] = read-out: Matrix Metallopeptidase 9 (MMP9), MMP9 (gene 4318); experiment: BSK_BE3C_MMP9: BioMAP Diversity Plus: BE3C Assay for Matrix Metallopeptidase 9 (MMP9) Biomarker Activity (AID 2284283); details: primary human bronchial epithelial cells
Procedure, shortened: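 Cells were dosed, incubated 24 h, then assayed for MMP-9 by ELISA; activity was fitted upward against DMSO. The system used human lung primary bronchial epithelial cells, with SRB total-protein staining run alongside for cytotoxicity.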

[2] = read-out: Plasminogen activator inhibitor-1 (PAI1), SERPINE1 (gene 5054); experiment: BSK_CASM3C_PAI1: BioMAP Diversity Plus: CASM3C Assay for Plasminogen activator inhibitor-1 (PAI1) Biomarker Activity (AID 2284284); details: primary human coronary artery smooth muscle cells;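 also: PAI-1 protein level measured by ELISA 24 h after dosing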
[3] = read-out: Monocyte Chemoattractant Protein-1 (MCP1), CCL2 (gene 6347); experiment: BSK_hDFCGF_MCP1: BioMAP Diversity Plus: hDFCGF Assay for Monocyte Chemoattractant Protein-1 (MCP1) Biomarker Activity (AID 2284285); details: primary human foreskin fibroblasts
Procedure, shortened: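 MCP-1 ELISA readout was taken 24 hours after dosing primary human dermal fibroblasts in the hDFCGF system, with DMSO as baseline. Parallel sulforhodamine B staining of total protein tracked overt cytotoxicity.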

[4] = read-out: Vascular cell adhesion molecule 1 (VCAM1), VCAM1 (gene 7412); experiment: BSK_IMphg_VCAM1: BioMAP Diversity Plus: IMphg Assay for Vascular cell adhesion molecule 1 (VCAM1) Biomarker Activity (AID 2284286); details: primary human endothelial cells with macrophages
Procedure, shortened: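 ELISA read-out of VCAM-1 on venular endothelial cell/macrophage co-cultures at 24 h post-treatment, with DMSO as baseline and positive-direction fitting. Parallel sulforhodamine B total-protein staining (560 nm) served as the overt cytotoxicity measure.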

[5] = read-out: Intercellular Adhesion Molecule 1 (ICAM1), ICAM1 (gene 3383); experiment: BSK_hDFCGF_ICAM1: BioMAP Diversity Plus: hDFCGF Assay for Intercellular Adhesion Molecule 1 (ICAM1) Biomarker Activity (AID 2284287); details: primary human foreskin fibroblasts
Procedure: BSK_hDFCGF is a cell-based, multiplexed-readout assay that uses foreskin fibroblast, a human skin primary cell, with measurements taken at 24 hours after chemical dosing in a 96-well plate.BSK_hDFCGF_ICAM1 is an assay component measured in the BSK_hDFCGF assay. It measures ICAM-1 antibody related to regulation of gene expression using ELISA technology.Data from the assay component BSK_hDFCGF_ICAM1 was analyzed at the endpoint, BSK_hDFCGF_ICAM1, in the positive analysis fitting direction relative to DMSO as the negative control and baseline of activity. Using a type of binding reporter, gain or loss-of-signal activity can be used to understand protein changes. To generalize the intended target to other relatable targets, this assay endpoint is annotated to the 'cell adhesion molecules' intended target family, where the subfamily is 'Immunoglobulin CAM'.
(§1) The levels of cell surface (or secreted, indicated by the prefix "s") biomarker endpoints were measured by ELISA. Overt cytotoxicity to cells in confluent adherent cultures (all systems other than the BT system) was assessed by measuring total protein levels using sulforhodamine B (SRB) staining in parallel cultures at the time of biomarker measurements, indicated as SRB endpoints. For proliferation assays for adherent cell types, individual cell types are cultured at sub-confluence and relative cell numbers quantified by SRB staining at time points optimized for each system (48 h: 3C and CASM3C systems; 72 h: BT and HDF3CGF systems; 96 h: SAg system). SRB was performed by staining cells with 0.1% SRB after fixation with 10% TCA and reading wells at 560 nm.Viability and proliferation of PBMC (T cells) was quantified by Alamar Blue reduction for the SAg and BT systems. For PBMC viability (referred to as PBMC Cytotoxicity within the assay endpoint names), cells were plated (75,000/well in a 96-well plate) and then chemical samples added for 1 h before addition of activators, SEB and TSST-1 (20 ng/mL final concentration each). Cells were incubated for 90 h. Then, Alamar Blue (20 uL/well) (Invitrogen, Cat DAL1100) was added for 6 h, and the plates were read with a fluorescence microplate reader at 546/580 nm (excitation/emission). For PBMC proliferation, cells were plated and activated as above but incubated for only 16 h prior to addition of Alamar Blue. Plates were read after 6 h.

CD40, CD40 (gene 958) = experiment: BSK_IMphg_CD40: BioMAP Diversity Plus: IMphg Assay for CD40 Biomarker Activity (AID 2284288); details: primary human endothelial cells with macrophages
Procedure: BSK_IMphg is a cell-based, multiplexed-readout assay that uses venular endothelial cells and macrophages, a human vascular primary cell, with measurements taken at 24 hours after chemical dosing in a microplate: 96-well plate.BSK_IMphg_CD40 is an assay component measured in the BSK_IMphg assay. It measures CD40 antibody related to regulation of gene expression using ELISA technology.Data from the assay component BSK_IMphg_CD40 was analyzed at the endpoint, BSK_IMphg_CD40, in the positive analysis fitting direction relative to DMSO as the negative control and baseline of activity. Using a type of binding reporter, gain or loss-of-signal activity can be used to understand protein changes. To generalize the intended target to other relatable targets, this assay endpoint is annotated to the 'cytokine' intended target family, where the subfamily is 'inflammatory factor'.
as §1

[6] = read-out: TIMP metallopeptidase inhibitor 2 (TIMP2), TIMP2 (gene 7077); experiment: BSK_hDFCGF_TIMP2: BioMAP Diversity Plus: hDFCGF Assay for TIMP metallopeptidase inhibitor 2 (TIMP2) Biomarker Activity (AID 2284289); details: primary human foreskin fibroblasts
Procedure, shortened: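 Primary human foreskin fibroblasts in the hDFCGF system, dosed for 24 h; TIMP-2 level measured by ELISA, fitted in the positive direction against DMSO; cytotoxicity checked in parallel by sulforhodamine B total protein staining.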

[7] = read-out: Interleukin-1 alpha (IL1a), IL1A (gene 3552); experiment: BSK_IMphg_IL1a: BioMAP Diversity Plus: IMphg Assay for Interleukin-1 alpha (IL1a) Biomarker Activity (AID 2284290); details: primary human endothelial cells with macrophages
Procedure, shortened: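 IL-1α is quantified by ELISA at 24 h in the endothelial/macrophage IMphg co-culture, with gain of signal fitted relative to DMSO. Parallel SRB total-protein staining flags overt toxicity.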

[8] = read-out: E-selectin (Homo sapiens) (UniProt P16581); experiment: BSK_IMphg_ESelectin: BioMAP Diversity Plus: IMphg Assay for Eselectin Biomarker Activity (AID 2284291); details: primary human endothelial cells with macrophages
Procedure, shortened: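 Analysed against DMSO baseline in the positive fitting direction, this endpoint is an ELISA read of E-selectin. It comes from human venular endothelial cells co-cultured with macrophages, sampled 24 h post-dose.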

[9] = BSK_IMphg_SRB: Viability Assessment in the BioMAP Diversity Plus: IMphg Assay (AID 2284292); details: primary human endothelial cells with macrophages;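 also: measured one day after compound addition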
Procedure, shortened: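 SRB viability endpoint: cultures of human endothelial cells plus macrophages fixed with 10% TCA, stained with 0.1% SRB, read at 560 nm 24 h post-dosing. Only gain-of-signal fitted, relative to DMSO.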

Measured: AC50

Sequence of E-selectin (Homo sapiens) (P16581 whole entry, looked up): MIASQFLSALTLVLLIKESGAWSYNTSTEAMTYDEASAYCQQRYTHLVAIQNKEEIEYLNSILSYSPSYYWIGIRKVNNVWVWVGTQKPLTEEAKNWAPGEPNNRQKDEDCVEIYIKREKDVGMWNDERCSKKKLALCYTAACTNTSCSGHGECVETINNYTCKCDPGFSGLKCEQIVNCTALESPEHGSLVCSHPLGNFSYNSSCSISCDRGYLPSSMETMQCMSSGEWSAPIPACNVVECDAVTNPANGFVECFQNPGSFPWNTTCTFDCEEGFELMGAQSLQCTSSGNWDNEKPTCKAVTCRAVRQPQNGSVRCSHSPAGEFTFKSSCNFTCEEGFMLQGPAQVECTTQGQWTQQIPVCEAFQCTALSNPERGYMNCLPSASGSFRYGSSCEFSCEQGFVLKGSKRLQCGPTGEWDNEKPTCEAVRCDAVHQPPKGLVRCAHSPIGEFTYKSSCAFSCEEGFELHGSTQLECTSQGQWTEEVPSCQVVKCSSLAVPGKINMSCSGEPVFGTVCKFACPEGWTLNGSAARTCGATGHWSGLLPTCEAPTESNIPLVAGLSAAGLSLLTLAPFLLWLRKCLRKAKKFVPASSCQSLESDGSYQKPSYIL

O=S(=O)(O)C(F)(F)C(F)(F)C(F)(F)C(F)(F)F
inactive: all assays above

O=S(=O)(O)C(F)(F)C(F)(F)C(F)(F)C(F)(F)C(F)(F)C(F)(F)F
active: [8] 37.6 µM
inactive: [1] | [2] | [3] | [4] | [5] | CD40, CD40 (gene 958) | [6] | [7] | [8] | [9]

O=C(O)C(F)(F)C(F)(F)C(F)(F)C(F)(F)C(F)(F)F
inactive: all assays above

NS(=O)(=O)C(F)(F)C(F)(F)C(F)(F)C(F)(F)C(F)(F)C(F)(F)C(F)(F)C(F)(F)F
inactive: [2]
active: [1] 30 µM | [3] 21.7 µM and 17.3 µM | [4] 47.3 µM and 56.6 µM | [5] 12.1 µM and 15.7 µM | CD40, CD40 (gene 958) 31.8 µM and 25.7 µM | [6] 53.9 µM and 52.3 µM | [7] 53.6 µM and 52.9 µM | [8] 39.9 µM and 30 µM | [9] 51 µM and 48.3 µM

O=C(O)C(F)(F)C(F)(F)C(F)(F)C(F)(F)C(F)(F)C(F)(F)C(F)(F)C(F)(F)F
active: [1] 54 µM and 56.6 µM | [4] 30 µM | CD40, CD40 (gene 958) 30 µM and 44.9 µM | [9] 44.9 µM
inactive: [2] | [3] | [4] | [5] | [6] | [7] | [8] | [9]

O=C(O)C(F)(F)C(F)(F)C(F)(F)C(F)(F)C(F)(F)C(F)(F)C(F)(F)C(F)(F)C(F)(F)F
active: [1] 15.1 µM and 17.4 µM | [3] 56.1 µM and 56.6 µM | [4] 54.8 µM and 26.9 µM | [5] 49.8 µM and 49 µM | CD40, CD40 (gene 958) 45.9 µM and 42.3 µM | [6] 11.2 µM and 19.7 µM | [8] 47.6 µM and 50.2 µM | [9] 53.8 µM and 46.6 µM
inactive: [2] | [7]

COc1ccc(O)c(C(C)(C)C)c1
inactive: [1] | [2] | [3] | [5] | [6]
